# Assay results reported in PubChem BioAssay (NCATS).
# Results filed as inconclusive are left out. Where a call stands in place of a potency, no number is given. Active and inactive are the calls of the source. Unless noted, calls come from the whole dose curve; as a rule, active = well fitted curve in the direction sought with a large enough effect; inconclusive = small, poorly fitted or top-dose-only effect, or another doubt; inactive = no such curve, though single readings can be large; an effect the other way counts as inactive or inconclusive.
# Legend:
# [1] = target: ATP-dependent 6-phosphofructokinase (Trypanosoma brucei brucei) (UniProt O15648); experiment: qHTS Assay to Find Inhibitors of T. brucei phosphofructokinase: hit validation (AID 492961); note: potency is the fitted concentration of half-maximal effect
# Summary of the method: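 PFK 1.25 nM, F6P 0.5 mM, ATP 0.1 mM, MgCl2 5 mM, 0.1 M TEA pH 8.0, Tween20 0.01%, BSA 0.1%; 45 min RT. ADP-Glo two-step detection, luminescence. qHTS titration; curve fitting with curve-class categorization.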
# [2] = Validation screen for small molecules that induce genotoxicity in human embryonic kidney (HEK293T) cells expressing luciferase-tagged ELG1 (AID 493106)
# Summary of the method: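 Luminescence from an ELG1-luciferase fusion serves as the read-out, rising when genetic stress elevates ELG1 protein. HEK293T reporter cells (2,000 per well) received 23 nL compound, incubated 16 hr at 37 °C, then ONE-Glo for 30 min at room temperature.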
# [3] = target: Thyrotropin-releasing hormone receptor (Homo sapiens) (UniProt P34981); experiment: qHTS for Small Molecule Agonists and Allosteric Enhancers of Human TRH Receptor: Validation Screen for Agonists (AID 493127;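 active = calcium activation more than 3 SD above the typical response in the agonist read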;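 note: intracellular calcium rise by fluo-8 fluorescence before TRH EC20 addition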); details: TRH receptor agonist cell assay; at 2 µM; stronger effect = higher value
# Summary of the method: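 Cells 2000/well, 10% FCS, 18 h 33.5C/5% CO2 → fluo-8 Ca dye, RT 30 min–1.5 h → FDSS baseline 10 × 1 s → compound added → 230 cycles (1 s/cycle) agonist mode. TRH controls.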
# [4] = Nrf2 qHTS screen for inhibitors: Validation (AID 493153; active = well fitted inhibition curve with a large enough effect in the main read-out, with a control signal flat, not every such curve was filed as active); details: Potency: luciferase luminescence; viability change: measured here: cytotoxicity max response
# Summary of the method: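 Luminescence from an ARE-firefly luciferase reporter in A549 cells gives Nrf2 inhibition; an earlier CellTiter-Fluor fluorescent read flags cytotoxicity. Cells in 5% FBS OPTI-MEM received compound dilution series for 18-24 h at 37°C.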
# [5] = qHTS for Inhibitors of Cell Surface uPA Generation: Validation Assay (AID 493164)
# Summary of the method: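 RAW 264.7 cells (4000/well) were plated overnight, then exposed for 18 h at 37 C, 5% CO2 to compounds in a 7-point 1:5 titration (2.45 nM–38.3 uM final). Intracellular ATP was read by ATP-Lite luminescence.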
# [6] = target: Galactokinase (Homo sapiens) (UniProt P51570); experiment: qHTS Validation Assay for Inhibitors of Human Galactokinase (GALK) (AID 493189)
# Summary of the method: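 GALK (5 nM) with 35 uM ATP and 100 uM galactose in HEPES pH 8.0 with MgCl2, NaCl, DTT and BSA. Reaction ran 1 h at room temperature. Residual ATP read by Kinase-Glo Plus luminescence.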
# [7] = Validation screen for small molecules that induce DNA re-replication in SW480 colon adenocarcinoma cells (AID 504364)
# Summary of the method: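 250 cells/well; compound pinned in; 48 hr, 37 C, 5% CO2; Hoechst added, 40 min; nuclear fluorescence imaged, 405 ex / 500-530 em; re-replication scored as increase in high-intensity nuclei.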
# [8] = target: Peptidyl-prolyl cis-trans isomerase NIMA-interacting 1 (Homo sapiens) (UniProt Q13526); experiment: qHTS Validation Assay to Find Inhibitors of Pin1 (AID 504536; active = well fitted inhibition curve with a large enough effect in the polarisation, with a control signal flat, not every such curve was filed as active; the % refers to the polarisation)
# Summary of the method: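 Fluorescence polarization competition: compounds (titration) displace HiFluor-488-labeled Pin1-1b peptide from Pin1 (0.3 uM final) in pH 7.5 HEPES buffer with DTT, 10 min at room temperature; %Activity normalized to no-enzyme wells, curves fitted.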
# [9] = target: Phosphoglycerate kinase, glycosomal (Trypanosoma brucei brucei) (UniProt P07378); experiment: qHTS Validation Assay to Find Inhibitors of Phosphoglycerate Kinase (AID 504547)
# Summary of the method: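 Substrate/PGK mix plus compound; reaction started with GAPDH (100nM final) to form 1,3-BPG; 60 min RT; Kinase-Glo Plus 10 min; luminescence. TEA 100mM pH 7.6, MgCl2 5mM, Tween-20 0.01%.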
# [10] = target: phosphoglycerate mutase (Leishmania major) (UniProt Q4Q090); experiment: qHTS Validation Assay to Find Inhibitors of Phosphoglycerate Mutase (AID 504548);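 note: end-point luminescence from Kinase-GloPlus after the PGAM reaction; series mostly up to about 58 µM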
# Summary of the method: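 L. major PGAM (1.25nM final) was added to substrate buffer and pinned compound, incubated 45 minutes at room temperature, then Kinase-GloPlus added; luminescence read after 10 minutes. Buffer: 100 mM TEA pH 7.6, 5 mM MgCl2, 0.01% Tween-20.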
# [11] = target: Ubiquitin carboxyl-terminal hydrolase 1 (Homo sapiens) (UniProt O94782); experiment: Inhibitors of USP1/UAF1: Pilot qHTS (AID 504865);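 note: rhodamine fluorescence freed from ubiquitin-rhodamine substrate followed over time; top concentration of the series differs between compounds; nearly all actives have a fitted effect of over 35% in size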
# Summary of the method: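 USP1/UAF1 complex at 1 nM preincubated 15 min at room temperature with compound, then Ub-Rho substrate added at 150 nM final. Fluorescence (480/540 nm) read kinetically in 50 mM HEPES pH 7.8, 0.5 mM EDTA, 1 mM TCEP, 0.1 mg/ml BSA, 0.01% Tween-20.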
# [12] = target: DNA dC->dU-editing enzyme APOBEC-3G (Homo sapiens) (UniProt Q9HC16); experiment: qHTS for inhibitors of Vif-A3G interactions: Validation (AID 588379)
# Summary of the method: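 HeLa cells stably expressing Vif and A3G-eYFP, 700 cells/well, incubated overnight at 37 deg C, then exposed to compound overnight at 37 deg C. Inhibition of Vif-mediated degradation read as increased yellow fluorescence (Ex 488/Em 500-530) by laser-scanning cytometry.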
# Chain of Galactokinase (Homo sapiens) (P51570 whole entry, looked up): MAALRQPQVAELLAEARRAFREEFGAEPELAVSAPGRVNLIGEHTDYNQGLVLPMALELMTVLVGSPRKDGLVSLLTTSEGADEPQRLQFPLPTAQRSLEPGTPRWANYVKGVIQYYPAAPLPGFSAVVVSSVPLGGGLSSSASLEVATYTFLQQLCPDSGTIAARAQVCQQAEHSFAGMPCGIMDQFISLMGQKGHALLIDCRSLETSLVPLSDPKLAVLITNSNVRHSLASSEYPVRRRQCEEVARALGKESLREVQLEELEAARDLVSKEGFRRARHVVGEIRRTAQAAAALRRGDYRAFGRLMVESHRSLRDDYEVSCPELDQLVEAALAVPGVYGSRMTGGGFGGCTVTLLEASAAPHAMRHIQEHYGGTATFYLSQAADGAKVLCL
# Chain of Ubiquitin carboxyl-terminal hydrolase 1 (Homo sapiens) (O94782 whole entry, looked up): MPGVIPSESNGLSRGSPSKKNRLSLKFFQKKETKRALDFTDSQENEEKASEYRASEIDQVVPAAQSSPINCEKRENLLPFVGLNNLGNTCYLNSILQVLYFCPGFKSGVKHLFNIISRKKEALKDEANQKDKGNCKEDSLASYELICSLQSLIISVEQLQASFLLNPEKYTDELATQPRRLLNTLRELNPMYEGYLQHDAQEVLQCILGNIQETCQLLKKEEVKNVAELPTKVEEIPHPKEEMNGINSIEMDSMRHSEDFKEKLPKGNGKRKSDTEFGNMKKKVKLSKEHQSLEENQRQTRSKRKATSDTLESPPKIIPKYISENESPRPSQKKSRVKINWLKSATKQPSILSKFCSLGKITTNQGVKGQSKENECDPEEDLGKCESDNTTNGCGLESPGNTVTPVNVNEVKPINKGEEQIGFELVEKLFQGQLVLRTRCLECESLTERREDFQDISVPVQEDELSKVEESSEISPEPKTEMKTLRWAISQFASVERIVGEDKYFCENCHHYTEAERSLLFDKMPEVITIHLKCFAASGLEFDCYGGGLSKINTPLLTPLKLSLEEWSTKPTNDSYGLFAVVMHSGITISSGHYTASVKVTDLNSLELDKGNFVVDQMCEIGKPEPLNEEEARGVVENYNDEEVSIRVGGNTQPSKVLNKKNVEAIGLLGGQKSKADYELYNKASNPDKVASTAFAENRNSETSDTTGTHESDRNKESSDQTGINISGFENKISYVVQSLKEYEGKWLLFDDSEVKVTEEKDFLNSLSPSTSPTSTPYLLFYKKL
# Chain of Thyrotropin-releasing hormone receptor (Homo sapiens) (P34981 whole entry, looked up): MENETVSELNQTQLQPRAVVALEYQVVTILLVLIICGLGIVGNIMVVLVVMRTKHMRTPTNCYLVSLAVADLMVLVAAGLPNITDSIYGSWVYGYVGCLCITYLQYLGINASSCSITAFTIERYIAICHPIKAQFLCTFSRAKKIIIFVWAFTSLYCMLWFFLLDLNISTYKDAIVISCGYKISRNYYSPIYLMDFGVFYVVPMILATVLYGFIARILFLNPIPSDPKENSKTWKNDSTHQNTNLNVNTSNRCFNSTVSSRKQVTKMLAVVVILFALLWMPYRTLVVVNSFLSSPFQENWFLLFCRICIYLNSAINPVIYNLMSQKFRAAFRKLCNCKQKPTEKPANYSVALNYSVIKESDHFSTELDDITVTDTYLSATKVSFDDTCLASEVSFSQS
# Chain of ATP-dependent 6-phosphofructokinase (Trypanosoma brucei brucei) (O15648 whole entry, looked up): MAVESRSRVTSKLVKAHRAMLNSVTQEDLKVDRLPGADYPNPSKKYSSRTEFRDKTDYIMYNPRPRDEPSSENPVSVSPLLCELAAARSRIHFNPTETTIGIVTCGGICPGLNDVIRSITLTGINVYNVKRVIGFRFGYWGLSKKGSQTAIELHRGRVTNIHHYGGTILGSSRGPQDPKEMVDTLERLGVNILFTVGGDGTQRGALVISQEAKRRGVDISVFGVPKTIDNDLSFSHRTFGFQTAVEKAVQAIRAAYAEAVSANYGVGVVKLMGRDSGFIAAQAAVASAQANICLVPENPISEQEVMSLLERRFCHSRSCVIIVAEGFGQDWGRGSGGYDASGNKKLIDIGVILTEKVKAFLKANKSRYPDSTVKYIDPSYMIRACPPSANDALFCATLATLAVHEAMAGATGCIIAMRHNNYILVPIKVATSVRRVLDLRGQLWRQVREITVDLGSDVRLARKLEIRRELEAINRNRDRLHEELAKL
# Chain of Peptidyl-prolyl cis-trans isomerase NIMA-interacting 1 (Homo sapiens) (Q13526 whole entry, looked up): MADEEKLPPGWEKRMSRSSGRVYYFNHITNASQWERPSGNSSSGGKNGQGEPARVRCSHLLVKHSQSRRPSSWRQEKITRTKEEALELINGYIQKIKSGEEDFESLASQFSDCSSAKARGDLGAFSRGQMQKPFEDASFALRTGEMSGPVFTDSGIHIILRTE
# Chain of Phosphoglycerate kinase, glycosomal (Trypanosoma brucei brucei) (P07378 whole entry, looked up): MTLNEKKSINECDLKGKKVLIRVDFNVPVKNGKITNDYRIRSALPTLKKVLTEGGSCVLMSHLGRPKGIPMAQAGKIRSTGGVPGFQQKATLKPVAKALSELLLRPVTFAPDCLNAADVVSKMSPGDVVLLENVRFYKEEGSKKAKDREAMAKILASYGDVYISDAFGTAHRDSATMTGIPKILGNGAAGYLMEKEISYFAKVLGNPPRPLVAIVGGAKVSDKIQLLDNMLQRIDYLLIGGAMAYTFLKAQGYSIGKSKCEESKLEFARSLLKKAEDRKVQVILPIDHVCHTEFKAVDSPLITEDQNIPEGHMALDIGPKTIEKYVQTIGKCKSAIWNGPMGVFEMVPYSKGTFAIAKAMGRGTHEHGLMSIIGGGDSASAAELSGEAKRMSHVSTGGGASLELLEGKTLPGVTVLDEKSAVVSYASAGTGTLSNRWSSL
# Chain of phosphoglycerate mutase (Leishmania major) (Q4Q090 1-553): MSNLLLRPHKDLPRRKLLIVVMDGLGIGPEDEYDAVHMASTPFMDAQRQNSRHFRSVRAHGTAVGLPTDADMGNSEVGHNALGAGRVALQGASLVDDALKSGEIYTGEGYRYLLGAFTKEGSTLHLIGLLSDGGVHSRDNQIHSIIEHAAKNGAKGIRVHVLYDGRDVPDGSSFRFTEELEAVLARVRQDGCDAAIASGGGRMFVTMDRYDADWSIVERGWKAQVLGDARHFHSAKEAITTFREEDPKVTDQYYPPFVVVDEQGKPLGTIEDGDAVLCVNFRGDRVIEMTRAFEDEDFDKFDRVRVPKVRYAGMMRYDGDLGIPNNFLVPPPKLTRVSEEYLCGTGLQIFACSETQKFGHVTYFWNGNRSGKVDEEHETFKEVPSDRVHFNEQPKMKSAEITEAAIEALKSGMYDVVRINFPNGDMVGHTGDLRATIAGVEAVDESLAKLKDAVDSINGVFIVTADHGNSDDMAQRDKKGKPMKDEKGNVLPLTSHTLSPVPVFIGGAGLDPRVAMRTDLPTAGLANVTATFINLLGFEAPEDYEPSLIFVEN
# Chain of DNA dC->dU-editing enzyme APOBEC-3G (Homo sapiens) (Q9HC16 whole entry, looked up): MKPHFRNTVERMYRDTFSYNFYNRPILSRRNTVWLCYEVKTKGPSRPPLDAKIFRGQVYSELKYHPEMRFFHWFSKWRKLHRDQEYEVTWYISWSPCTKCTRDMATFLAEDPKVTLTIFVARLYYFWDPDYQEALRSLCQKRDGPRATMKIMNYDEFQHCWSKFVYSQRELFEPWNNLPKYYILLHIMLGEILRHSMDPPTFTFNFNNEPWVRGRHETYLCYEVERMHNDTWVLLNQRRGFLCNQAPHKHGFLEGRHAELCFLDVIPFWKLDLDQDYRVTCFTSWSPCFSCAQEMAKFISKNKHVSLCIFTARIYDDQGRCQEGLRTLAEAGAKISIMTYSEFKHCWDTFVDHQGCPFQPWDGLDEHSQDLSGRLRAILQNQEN
smiles,measurement,setting,value
CC(C(O)c1ccc(O)cc1)N1CCC(Cc2ccccc2)CC1 (stereo not drawn),Potency,[1],inactive
same,Potency,[2],inactive
same,activation,[3],5.75% (inactive)
same,Potency,[4],inactive
same,viability change,[4],-19.8%
same,outcome,[5],inactive
same,outcome,[6],inactive
same,outcome,[7],inactive
same,outcome,[8],inactive
same,outcome,[9],inactive
same,outcome,[10],inactive
same,Potency,[11],inactive
O=C(O)c1ccccn1,Potency,[1],inactive
CCOc1nc2cccc(C(=O)O)c2n1Cc1ccc(-c2ccccc2-c2nn[nH]n2)cc1,Potency,[1],inactive
CC[C@@]1(c2ccccc2)NC(=O)N(C)C1=O,Potency,[1],inactive
Cc1cc(O)cc2c1O[C@](C)(CCC[C@H](C)CCC[C@H](C)CCCC(C)C)CC2,Potency,[1],inactive
same,Potency,[11],inactive
O=C1NS(=O)(=O)c2ccccc21,Potency,[1],inactive
same,Potency,[11],inactive
Cc1cc2c(cc1S(N)(=O)=O)S(=O)(=O)CCC2,Potency,[1],inactive
Nc1ccc(S(=O)(=O)Nc2ccc(Cl)nn2)cc1,Potency,[1],inactive
CC(=O)Nc1ccc(/C=N/NC(N)=S)cc1,Potency,[1],inactive
Nc1nc2c(ncn2CCC(CO)CO)c(=O)[nH]1,Potency,[1],inactive
same,Potency,[11],inactive
Cc1cc(N)c2ccccc2[n+]1CCCCCCCCCC[n+]1c(C)cc(N)c2ccccc21,Potency,[1],inactive
same,Potency,[2],inactive
same,activation,[3],0.812% (inactive)
same,outcome,[5],inactive
same,outcome,[6],inactive
same,outcome,[7],inactive
same,outcome,[8],inactive
same,outcome,[9],inactive
same,outcome,[10],inactive
same,Potency,[11],inactive
same,outcome,[12],inactive
Cc1cc(CC(=O)O)n(C)c1C(=O)c1ccc(Cl)cc1,Potency,[1],inactive
NCCNCCNCCN,Potency,[1],inactive
CN1CCCCC1CCN1c2ccccc2Sc2ccc(S(C)=O)cc21 (stereo not drawn),Potency,[1],inactive
Cn1cc[nH]c1=S,Potency,[1],inactive
same,Potency,[11],inactive
C[C@H](N)[C@H](O)c1cccc(O)c1,Potency,[1],inactive
O=C(O)CC(O)C(=O)O (stereo not drawn),Potency,[1],inactive
same,Potency,[11],inactive
Nc1ccc(S(=O)(=O)Nc2ccccc2)cc1,Potency,[1],inactive
CCCCN(CCCC)CCCOC(=O)c1ccc(N)cc1,Potency,[1],inactive
C[C@H]1O[C@@H](n2cc(F)c(=O)[nH]c2=O)[C@H](O)[C@@H]1O,Potency,[1],inactive
same,activation,[3],0.688% (inactive)
same,outcome,[6],inactive
same,outcome,[7],inactive
O=C1OC(OC(=O)c2cccnc2Nc2cccc(C(F)(F)F)c2)c2ccccc21 (stereo not drawn),Potency,[1],inactive
O=c1cc[nH]c(=O)[nH]1,Potency,[1],inactive
same,Potency,[11],inactive
Cc1cc(C(C#N)c2ccc(Cl)cc2)c(Cl)cc1NC(=O)c1cc(I)cc(I)c1O (stereo not drawn),Potency,[1],inactive
O=C(O)c1ccccc1O,Potency,[1],inactive
Cc1cccc(C)c1NC(=O)CN(CC(=O)O)CC(=O)O,Potency,[1],inactive
CCOC(=O)[C@H](CCc1ccccc1)N[C@@H](C)C(=O)N1C(=O)N(C)C[C@H]1C(=O)O,Potency,[1],inactive
same,Potency,[11],inactive
Nc1ccc(S(=O)(=O)NC(=O)c2ccccc2)cc1,Potency,[1],inactive
O=C(CCCN1CCN(c2ccccn2)CC1)c1ccc(F)cc1,Potency,[1],inactive
CCCOC(=O)c1ccccc1,Potency,[1],inactive
CCN(CC)CCNC(C(=O)OCCC(C)C)c1ccccc1 (stereo not drawn),Potency,[1],inactive
Cc1ncc(COP(=O)(O)O)c(C=O)c1O,Potency,[1],inactive
CN1CCC[C@@H]1Cc1c[nH]c2ccc(CCS(=O)(=O)c3ccccc3)cc12,Potency,[1],inactive
same,Potency,[11],inactive
CCC(=O)Nc1ccc(O)cc1,Potency,[1],inactive
O=C1O[C@H]([C@@H](O)CO)C(O)=C1O,Potency,[1],inactive
same,Potency,[11],inactive
CCCCN1CCCC[C@H]1C(=O)Nc1c(C)cccc1C,Potency,[1],inactive
same,Potency,[11],inactive
COc1ccc(S(=O)(=O)Nc2nnc(CC(C)C)s2)cc1,Potency,[1],inactive
same,Potency,[11],inactive
NC(CSCC(=O)O)C(=O)O (stereo not drawn),Potency,[1],inactive
same,Potency,[11],inactive
O=S(=O)(O)c1cc(I)c(O)c2ncccc12,Potency,[1],31.6 µM (active)
same,Potency,[11],inactive
O=c1[nH]c(=O)c2[nH]c(=O)[nH]c2[nH]1,Potency,[1],inactive
same,Potency,[11],inactive
CN(C)CCN(Cc1ccccc1)c1ccccn1,Potency,[1],inactive
same,Potency,[11],inactive
O=c1cc[nH]c(=S)[nH]1,Potency,[1],inactive
same,Potency,[11],inactive
C[C@@H]1CN(c2c(F)c(F)c3c(=O)c(C(=O)O)cn(C4CC4)c3c2F)C[C@H](C)N1,Potency,[1],inactive
same,Potency,[11],inactive
